Measurements published in PubChem BioAssay (NCI).
Compounds without any hit were thinned out: in the full panel of roughly 83,000, 20% have a hit.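 48-hour exposure, single concentration, 96-well plates; percent growth endpoint where 0 means no net growth. Active: below 10.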 Values without a mark were called inactive. Active and inactive are the calls of the source.

Columns and labels:
Assay in all cases: NCI-60 one-dose screen, 48 h (100 = growth as untreated, 0 = no growth, -100 = all killed)
Conditions in all cases: 10 µM unless noted
SR leukemia = test system: SR leukemia
RPMI-8226 leukemia = test system: RPMI-8226 leukemia
OVCAR-8 ovarian = test system: OVCAR-8 ovarian
OVCAR-5 ovarian = test system: OVCAR-5 ovarian
OVCAR-4 ovarian = test system: OVCAR-4 ovarian
SK-OV-3 ovarian = test system: SK-OV-3 ovarian
IGROV1 ovarian = test system: IGROV1 ovarian
OVCAR-3 ovarian = test system: OVCAR-3 ovarian
HS 578T breast = test system: HS 578T breast
NCI/ADR-RES ovarian = test system: NCI/ADR-RES ovarian

Compound | growth (SR leukemia) | growth (RPMI-8226 leukemia) | growth (OVCAR-8 ovarian) | growth (OVCAR-5 ovarian) | growth (OVCAR-4 ovarian) | growth (SK-OV-3 ovarian) | growth (IGROV1 ovarian) | growth (OVCAR-3 ovarian) | growth (HS 578T breast) | growth (NCI/ADR-RES ovarian)
CC(C)C[C@@H](NC(=O)[C@@H](Cc1ccccc1)NC(=O)c1cnccn1)B1O[C@H]2[C@H](O)[C@@H](C(=O)NCCCC[C@@H]3NC(=O)[C@@H](Cc4ccccc4)NC(=O)[C@H](CC(=O)O)NC(=O)CNC(=O)[C@H](CCCN=C(N)N)NC3=O)O[C@@H](CN)[C@H]2O1 | 1.66% (active) | 0.803% (active) | -42.6% (active) | -19.2% (active) | -27.9% (active) | -42.2% (active) | 4.07% (active) | -55.3% (active) | 4.75% (active) | 7.01% (active)
COc1ccc(/C=C(\C#N)c2cc3ccccc3n2C(C)=O)cc1 | 47.3% | 83.2% | 103% | 104% | 96.5% | 107% | 89.8% | 92.8% | 87.4% | 55.6%
C=CC(=O)N[C@H](Cc1ccc(-c2cc(Cl)cc(Cl)c2)cc1)[C@H](O)[C@@H](O)C(=O)O | 81.6% | 82.7% | 90.9% | 96% | 96.9% | 78.6% | 96.7% | 101% | 95.5% | 101%
COc1cc(-c2cc3ncccc3c3[nH]c(=O)c4cccnc4c23)cc(OC)c1OC | 20% | 6.32% (active) | 35.9% | 45.4% | 58.1% | 11.2% | 50.1% | 33.6% | 10.6% | 22.1%
Cc1ccc(-c2ccc(Nc3ccccc3)nn2)cc1S(N)(=O)=O | 23.6% | 86.1% | 94.1% | 101% | 94.7% | 100% | 97.3% | 94.6% | – | –
CCOC(=O)C/C(=C\c1ccccc1)C(C)=O | 96.7% | 95% | 90.9% | 108% | 112% | 75.1% | 109% | 107% | 108% | 110%
Cc1nnc2nc(N)[nH]n2c1=O | 78.9% | 106% | 98.8% | 117% | 99.4% | 112% | 103% | 104% | 112% | 99.7%
CC(C)(C)c1[nH]nc2c1C(c1cc3ccccc3[nH]c1=O)Nc1cc(C(=O)OCc3ccccc3)ccc1N2 (stereo not drawn) | 38.9% | 53.6% | 64.9% | 87.8% | 54.3% | 83% | 78.5% | 49.2% | 66.6% | 86.8%
O=[N+]([O-])c1ccc(N/N=C(\C(=N/Nc2ccc([N+](=O)[O-])cc2[N+](=O)[O-])c2ccccc2)c2ccccc2)c([N+](=O)[O-])c1 | -1.67% (active) | 93.3% | 87.6% | 98.4% | 5.4% (active) | 106% | 92.3% | 84% | 74.4% | 90.4%
C[C@H]1OC(=O)/C=C/[C@@H](O)[C@@H](O)CCCCCCCC[C@@H]1O | 118% | 101% | 89.6% | 95.6% | 101% | 94.9% | 103% | 109% | 101% | 98.1%
Cc1nn(-c2ccc(Br)cc2)c2nc3[nH]c(=O)[nH]c(=O)c3nc12 | 114% | 121% | 111% | 112% | 103% | 110% | 107% | 117% | 104% | 107%
CCC(=O)c1c(C)[nH]c(C)c1C | 70.7% | 113% | 85.1% | 48.8% | 123% | 93% | 76.1% | 115% | 138% | 85.3%
C=C(C)[C@@H]1CC[C@]2(C=O)CC[C@]3(C)[C@H](CC[C@@H]4[C@@]5(C)C/C(=C/c6cccnc6)C(=O)C(C)(C)[C@@H]5CC[C@]43C)[C@@H]12 | 40.6% | 35.5% | 63.5% | 128% | 64.6% | 117% | -31.2% (active) | 74.3% | 87.4% | 78.5%
C=C1C(=O)O[C@H]2[C@H]1CC/C(COC(=O)NCCc1c[nH]c3ccccc13)=C\CC[C@@]1(C)O[C@@H]21 | 0.79% (active) | -25.7% (active) | 36.4% | 56.6% | 38.4% | 89.1% | -16.6% (active) | -65.6% (active) | 81% | 65.9%
COc1ccc(-c2c(-c3nc4ccc(N5CCOCC5)cc4[nH]3)[nH]c(C)c2C(C)=O)cc1 | 47.8% | 3.61% (active) | 50.5% | 48.2% | 45.1% | 27.7% | 23.8% | 46% | 22.3% | 38.7%
COC(=O)[C@]12CC[C@@H](C)[C@H](C)[C@@H]1C1=CC(=O)[C@@H]3[C@@]4(C)C[C@@H](OC(C)=O)[C@H](OC(C)=O)[C@@](C)(COC(C)=O)[C@@H]4C(=O)C[C@@]3(C)[C@]1(C)CC2 | 29.1% | 3.4% (active) | 10.4% | 84.4% | 60.4% | 76.4% | 61.4% | 40.2% | 75.9% | 13.2%
COc1ccc(C2=NN(c3nc(-c4ccc(OC)cc4)c(C#N)c(=O)n3C)C(=O)CC2)cc1 | 87.2% | 95% | 101% | 72.3% | 105% | 96% | 96.3% | 104% | 94.9% | 101%
O=C(NO)c1ccc(Cn2c(=O)n(-c3ccccc3)c(=O)c3ccccc32)cc1 | 7.9% (active) | 14.8% | -6.49% (active) | 62.2% | 18.7% | 26.3% | 33.5% | 24.2% | 57.8% | 101%
CCCCCCCCNc1cccc2c1C(=O)c1ccccc1C2=O | 108% | 105% | 111% | 105% | 103% | 108% | 105% | 92.6% | 95.7% | 112%
COC(=O)CNc1nc(N(C)O)nc(N(C)O)n1 | 34.3% | 36.4% | 34.3% | 87.7% | 29.3% | 50.8% | 48% | -6.47% (active) | 77.8% | 21.3%
Clc1cc(Cl)cc(Nc2ccc3c(OCCCN4CCOCC4)cccc3n2)c1 | 6.22% (active) | 11.1% | 81.8% | 49.3% | 65.3% | 75.8% | 72.9% | 64.8% | 35.9% | 60.9%
C=C(C)[C@@H]1CC[C@]2(C(=O)NNC(=O)c3cccnc3)CC[C@]3(C)[C@H](CC[C@@H]4[C@@]5(C)CCCNC(C)(C)[C@@H]5CC[C@]43C)[C@@H]12 | 18.9% | 46.6% | 76.7% | 96.9% | 75.3% | 107% | 91% | 81.2% | 67.3% | 90.5%
NCCn1cc(-c2nc(-c3c[nH]c4ncccc34)cs2)c2cc(F)ccc21 | -5.68% (active) | 59.2% | 76.1% | 92.6% | 59.8% | 78.9% | 47.1% | 85.6% | 81.9% | 86.4%
O=C(N/N=C/c1ccccc1SSc1ccccc1/C=N/NC(=O)c1ccccc1)c1ccccc1 | 18.9% | 31.1% | 24.9% | 85.2% | 38.5% | 43% | 30.6% | 31.1% | 75.4% | 9.77% (active)
Oc1ccc(CCC2CCCC(CCc3ccc(OCCF)cc3)N2)cc1 (stereo not drawn) | 67.2% | 90.8% | 93.3% | 89.4% | 82.9% | 96% | 96.2% | 107% | 97.5% | 87.6%
CC/C=C\C[C@H]1CC=C2C(=O)C=C[C@@H]2CC=CCCCC(=O)O[C@@H](CCCCC)CC=C2C(=O)C=C[C@@H]2CC=CCCCC(=O)O[C@@H](CCCCC)CC=C2C(=O)C=C[C@@H]2CC=CCCCC(=O)O[C@@H](CCCCC)CC=C2C(=O)C=C[C@@H]2CC=CCCCC(=O)O1 | 2.79% [7.9 µM] (active) | 0.23% [7.9 µM] (active) | -21.9% [7.9 µM] (active) | 75.1% [7.9 µM] | 21.6% [7.9 µM] | 73.4% [7.9 µM] | 8.16% [7.9 µM] (active) | -14% [7.9 µM] (active) | 41.9% [7.9 µM] | 92.6% [7.9 µM]
